Rows were chosen to be rich in hits. Some 19% of all compounds tested hit in one or more screens of this group.
DT40 TDP1 CPT = growth inhibition of DT40 Tdp1-/-;hTDP1 cells with camptothecin (screen for TDP1 inhibitors); chicken DT40 Tdp1-/-;hTDP1 cells + 20 nM CPT, ATP luminescence, 48 h; Potency, µM (doses to about 46.2 µM), for inactives: at the highest dose activity change, negative = growth inhibition, actives largely listed as inhibitors; actives 12% (n = 420,000); AID 686979; also: nearly all actives have a fitted effect of over 55% in size
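Chicken DT40 Tdp1-/- cells complemented with human TDP1, 400 cells/well, exposed to compounds plus 20 nM camptothecin for at least 48 h at 37 C; viability read as ATP content by CellTiter-Glo luminescence.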
DT40 TDP1 no CPT = qHTS for Inhibitors of human tyrosyl-DNA phosphodiesterase 1 (TDP1): qHTS in cells in absence of CPT | AID 686978, 2013 | DT40 Tdp1-/- hTDP1 cells, no CPT, ATP luminescence, 48 h | actives 15% (n = 420,000) | Potency, µM (doses to about 46.2 µM), inactives show at the highest dose activity change, negative = growth inhibition, most hits filed as inhibitors; also: nearly all actives have a fitted effect of over 55% in size
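Growth of hTDP1-complemented DT40 Tdp1-knockout cells is measured by ATP luminescence after at least 48 hr compound exposure at 37 °C, with DMSO substituting for the 20 nM CPT used in the parallel screen.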
KB-V1 cytotox = kills drug-selected multidrug resistant KB-V1 cells; KB-V1 MDR cells viability, CellTiter-Glo, 72 h; Potency, µM (titrated, usually from 46.1 µM), actives largely listed as cytotoxic; actives 3.4% (n = 400,000); also: nearly all actives have a fitted effect of over 60% in size
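Drug-selected KB-V1 cells, grown in DMEM lacking phenol red with 10% FBS, receive compound titrations; after three days at 37 degrees C, surviving cell ATP is quantified by CellTiter-Glo luminescence and responses normalized and curve-fitted.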
HT1080NT lethal = kills 2HG-producing HT-1080-NT fibrosarcoma cells; Potency, µM (highest dose often 46.1 µM), inactives show at the top dose activity, negative = less viability, most hits filed as cytotoxic; AID 686970; HT-1080-NT fibrosarcoma viability, CellTiter-Glo ATP luminescence, 48 h; actives 1.6% (n = 360,000);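 also: NT is the 2HG producing partner of a matched IDH1 knockdown line; 0% = DMSO-treated cells and -100% = media-only wells without cells; nearly all actives have a fitted effect of over 55% in size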
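Viability by CellTiter-Glo luminescence after 48 h compound exposure at 37C of HT-1080-NT cells (750/well, RPMI, 5% FBS). % activity scaled between DMSO wells and medium-only wells, then curve-fitted and categorized by curve class.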
HT1080 IDH1KD tx = toxicity to HT-1080 IDH1 knockdown cells (counter line). HT-1080 IDH1 knockdown viability, ATP luminescence, 48 h. Potency, µM (top dose mostly 46.1 µM), inactives show at the highest dose activity, negative = toxicity, usual class: cytotoxic. actives 2% (n = 360,000);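 also: 0% = DMSO wells and -100% = cell-free medium wells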
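Using the IDH1-knockdown HT-1080 line run in the same batch and compound series as the NT line, viability after 48 h at 37 °C was determined by CellTiter-Glo luminescence and expressed as % activity.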
KB-3-1 cytotox = kills parental KB-3-1 adenocarcinoma cells; Potency, µM (titrated, usually from 46.1 µM), hits mostly cytotoxic; actives 1.4% (n = 400,000); AID 1347075; KB-3-1 viability, CellTiter-Glo ATP luminescence, 72 h; also: nearly all actives have a fitted effect of over 60% in size
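Multi-concentration cytotoxicity screen in KB-3-1 cells grown in DMEM lacking phenol red with 10% FBS. After 72 h at 37 °C with compound, ATP-dependent luminescence was recorded.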
Numbers without * were called inactive; i = inactive; ? = inconclusive; · = no result shown; [ ] = remark or other dose. Calls follow the shape of the dose curve; as a rule, active = well fitted curve in the direction sought with a large enough effect; inconclusive = small, poorly fitted or top-dose-only effect, or another doubt; inactive = no such curve, though single readings can be large; an effect the other way counts as inactive or inconclusive. Unless noted, % is scaled to controls: 0 for no effect and ±100 for the full control effect; potency is read from the fitted curve at half-maximal effect.

SMILES | DT40 TDP1 CPT | DT40 TDP1 no CPT | KB-V1 cytotox | HT1080NT lethal | HT1080 IDH1KD tx | KB-3-1 cytotox
CC(C)Sc1cc(N2CCCC2)nc(-c2ccc(F)cc2)n1 | 6% | ? | i | -2% | -8% | i
O=C(CCN1C(=O)S/C(=C\c2ccccc2)C1=O)N1CCOCC1 | ? | -30% | i | 4% | 2% | i
O=S1(=O)CCO[C@H]2CCCC[C@@H]2N1Cc1ccc(Cl)cc1 | ? | 20µM* | ? | · | · | i
Cn1c(N2CCN(C(c3ccccc3)c3ccccc3)CC2)nc2ccccc21 | ? | 18µM* | ? | ? | ? | ?
COc1ccc2c(c1)C1=NN(/C(C)=C/C(C)=O)C(c3cccc(F)c3)C1CC2 (centres undefined) | 0% | -15% | i | -14% | -12% | i
CCCc1cc(C(=O)OCC(=O)NCCc2ccccc2)sc1C | -8% | -17% | i | 12% | 11% | i
C=CCOc1cc(Cl)ccc1C(=O)NCCN(CC)CC | 9% | -26% | · | · | · | ·
Cc1cc(N2CCOCC2)nc2ccc(NC(=O)CCC(=O)N3CCN(c4ccc(F)cc4)CC3)cc12 | 9.2µM* | 8.2µM* | ? | -18% | -2% | i
CCCCNC(=O)C(CC)n1c(SCc2cccc(F)c2)nc2ccncc21 (centres undefined) | 10µM* | ? | i | · | · | i
CC(C)C[C@H]1CNC(=O)C(=O)N1C[C@@H]1CCCN1C[C@H](Cc1ccc(O)cc1)N1C[C@H](Cc2ccccc2)N(CC2CCCCC2)C(=O)C1=O | ? | ? | i | ? | ? | ?
Cn1c(C(=O)N2CCN(C(=O)c3ccco3)CC2)cc2c(=O)n(C)c3ccccc3c21 | -11% | ? | i | 4% | 7% | i
COc1ccc(S(=O)(=O)NC(=O)C2(C)CCN2C(=O)Cc2cc(C)cc(C)c2)cc1 (centres undefined) | 20% | -3% | i | 11% | 2% | i
O=C(Nc1c2c(nn1-c1ccccc1)CS(=O)C2)c1ccco1 (centres undefined) | 0% | 0% | i | -3% | 6% | i
Cc1ccc(C)c(OCC(=O)OCC(=O)Nc2c(C)nn(-c3ccccc3)c2C)c1 | -9% | 2% | i | 1% | 1% | i
COc1cc2c(-c3ccc4[nH]ccc4c3)c(-c3ccc(C#N)cc3)oc(=O)c2cc1OC | 15µM* | 5.8µM* | i | -1% | -1% | i
CCN(C[C@H]1N[C@@](Cc2ccccc2)(C(=O)OC)[C@H]2C(=O)N(C)C(=O)[C@@H]12)S(=O)(=O)c1ccc(C(C)(C)C)cc1 | ? | 18µM* | i | 4% | 3% | i
Cc1ccc(OCc2nc(-c3ccc(C(=O)NCc4ccc(OC(C)C)cc4)cc3)oc2C)cc1 | ? | 21µM* | i | · | · | i
CCOc1ccccc1CNS(=O)(=O)c1cnc(N)nc1 | -2% | ? | · | · | · | ·
COc1cc(OC)c2ccc(=O)oc2c1C(CCN1CCCC(C)C1)c1ccc2c(c1)OCO2 (centres undefined) | 10µM* | 15µM* | i | -8% | -9% | i
O=C1N[C@H](Cc2ccccc2)COC(=O)[C@H](Cc2ccc(F)cc2)CC/C=C/C[C@@H]1CC(=O)N(CCO)Cc1ccccc1 | 10µM* | ? | ? | -20% | ? | i
CCc1ccc(CNC(=O)CSc2cc(=O)n(C)c3ccc(Cl)cc23)cc1 | 23µM* | 23µM* | i | · | · | i
CCC(C)c1ccc(N(CC(=O)NC(C)(C)C)C(=O)CNC(=O)c2cccs2)cc1 (centres undefined) | ? | 18µM* | i | -13% | -17% | i
CCOc1ccc(-c2nnc(SCC(=O)Oc3ccccc3)o2)cc1 | ? | -5% | i | · | · | i
S=C(NN=Cc1ccc2c(c1)OCO2)NN=Cc1ccc2c(c1)OCO2 | 23µM* | 23µM* | ? | -25% | -15% | ?
CCc1ccc(CNC(=O)c2ccc(NC(=O)N3CC(C)Sc4ccccc43)cc2)cc1 (centres undefined) | 10µM* | 9.2µM* | i | · | · | i
SMILES | DT40 TDP1 CPT | DT40 TDP1 no CPT | KB-V1 cytotox | HT1080NT lethal | HT1080 IDH1KD tx | KB-3-1 cytotox
CC(=O)Nc1ccc(CNc2nc3cc(-c4cccc(C(F)(F)F)c4)sc3c(=O)n2C)cc1 | 23µM* | 21µM* | ? | ? | ? | i
COc1ccc(C)c2sc(NC(=O)c3ccc(S(=O)(=O)N4CCCCC4)cc3)nc12 | -26% | -2% | ? | · | · | i
COc1ccccc1CNc1ccc(-c2nc(-c3ccccn3)no2)cc1[N+](=O)[O-] | -18% | ? | i | · | · | i
Cc1ccc(F)cc1NC(=S)NCCc1ccccc1 | ? | 26µM* | i | -6% | -10% | i
COc1ccc(C)cc1NC(=O)CSc1nc(=O)n(Cc2ccncc2)c2c1CCC2 | ? | ? | i | · | · | i
O=C(NCCn1cc(SCc2ccccc2F)c2ccccc21)c1c(F)cccc1F | ? | 23µM* | i | -14% | -9% | i
CC(C)N(Cc1ccccc1)C(=O)c1ccc2nsnc2c1 | ? | 21µM* | i | 18% | 18% | i
CN1CCc2c(sc3c2C(=O)NC(c2ccc(C(C)(C)C)cc2)N3)C1 (centres undefined) | ? | 13µM* | i | · | · | i
COC(=O)c1ccc(CSc2nc3c([nH]c4ccccc43)c(=O)n2-c2cc(C)cc(C)c2)o1 | ? | ? | ? | · | · | i
COC(=O)c1ccc(COc2ccccc2/C=N/NC(=O)c2cccnc2)cc1 | ? | ? | i | ? | ? | i
C[C@H](CO)N1C[C@H](C)[C@@H](CN(C)C(=O)CCC(F)(F)F)OCc2cnnn2CCCC1=O | 1% | 6% | i | 1% | 18% | i
CCOC(=O)C1=CN(Cc2cccc(F)c2)S(=O)(=O)N(C)C1c1ccc2ccccc2c1 (centres undefined) | -55% | ? | i | 3% | 7% | i
COc1ccc(Oc2nc3c(c(=O)n(Cc4ccccc4Cl)c(=O)n3C)n2C)cc1 | ? | 6.5µM* | ? | · | · | ?
CC1Cc2cc(S(=O)(=O)N3CCC(C(=O)N4CCN(c5ccccc5F)CC4)CC3)ccc2N1C(=O)C1CC1 (centres undefined) | ? | ? | i | -3% | -5% | i
CCc1ccc2nc3nc(C)cc(C)c3c(N)c2c1 | ? | 11µM* | 21µM* | ? | 13µM* | i
Cc1cc(O)cc2c1O[C@](C)(CCC[C@H](C)CCC[C@H](C)CCCC(C)C)CC2 | -9% | -18% | · | · | · | ·
Cc1cc(OCCSc2nnc(-c3cccs3)n2C)ccc1Cl | ? | ? | i | -1% | -13% | i
CC(C)c1ccc(NC(=S)NN2C(C)CCCC2C)cc1 (centres undefined) | -2% | -16% | i | 9% | 3% | i
CCC(C)NS(=O)(=O)c1ccc(S(=O)(=O)N2CC=C(c3ccc(F)cc3)CC2)cc1 (centres undefined) | 16µM* | 18µM* | ? | -13% | -16% | ?

Bioassay records as filed in PubChem BioAssay.
